The record followed here is the supplement of paper PMC10681739.
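Also: Full-length recombinant human RUNX1 bound to double-stranded 36-bp genomic probes on a high-density microarray, scored as Alexa488 fluorescence per spot via anti-RUNX1 antibody, median of four replicate spots.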

Chain of RUNX1 (Q01196 whole entry): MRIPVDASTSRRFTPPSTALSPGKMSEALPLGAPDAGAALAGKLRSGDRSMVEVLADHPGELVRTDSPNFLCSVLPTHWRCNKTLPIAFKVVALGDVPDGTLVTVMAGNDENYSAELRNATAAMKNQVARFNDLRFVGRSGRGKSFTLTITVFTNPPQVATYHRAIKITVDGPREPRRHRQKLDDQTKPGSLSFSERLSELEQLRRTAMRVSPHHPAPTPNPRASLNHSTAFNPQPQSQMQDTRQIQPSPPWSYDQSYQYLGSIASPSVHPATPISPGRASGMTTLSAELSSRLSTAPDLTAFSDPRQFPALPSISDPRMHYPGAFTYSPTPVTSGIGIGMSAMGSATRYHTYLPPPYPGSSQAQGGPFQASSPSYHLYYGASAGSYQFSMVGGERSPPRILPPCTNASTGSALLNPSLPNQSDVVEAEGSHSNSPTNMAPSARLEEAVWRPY

This test has as its target RUNX1 (UniProt Q01196). The test is described as follows: RUNX1 binding intensity (PBM fluorescence), RUNX1 alone (arbitrary fluorescence units); higher = stronger binding. Conditions: RUNX1 concentration 2 nM; ETS1 concentration 0 nM. The procedure:
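Cooperative gcPBM on 36-bp genomic probes with neighbouring ETS1 and RUNX1 sites. Recombinant human RUNX1 (2 nM) was incubated alone or with ETS1 (25 nM) and detected with anti-RUNX1 antibody plus Alexa488 secondary. Values are medians over 4 replicate spots; the RUNX1+ETS1 data were normalised to the RUNX1-only data. The probes sit in constant array flanks that are not printed.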
Regarding GGGCAGGAAGGAAGAGGGCTCCTCCCCACAAGCTCT, the RUNX1 binding intensity is 738.
CTCTCCACCTCCTTCCGACCAGGACCGCACCCCCCC gave an RUNX1 binding intensity of 1990.
With CCAGCCCAGGAAACAAGGAACCCCAAAGCCACAGGA, the RUNX1 binding intensity amounted to 828.
For TAGCATGTGAGCTTCCTGTGGGTTTGTGCAGCCCCA the value was 708; for ATCATCTAGGAGACAGGATGTGGTTAGGGTGTTAAA, 1070; for GCCCAGTTCTCGCATCCGGTCTGCGGCGCGCTCGGG, 828.
For GAGAGGAGGATGTTGTCAGATACCCACAAATGAGAA the value was 812.
Next, ACCAGAACTAAAGCGGATAGCGGTTAGAAACGCCCA: 872.
With TGACGGCAGGCAGGATGTGGTGAGACAAATCCACTC, the RUNX1 binding intensity turned out to be 904.
In turn, TCCTTTTCCGGTGGCGGCGCCGCGCGGTGAGGTTGT gave an RUNX1 binding intensity of 731.
TAGCCACGAACCGGAAACGTTAAACCACAGCTCCGT displayed an RUNX1 binding intensity of 994.
Next, TTACCCCGGCGGAACGGAGGCCTGCGGTCGCGGCGG: 941.
The sequence AGTTACAGTAAAGGATGTGGTGAAACAGATGTTTAT came in with an RUNX1 binding intensity of 781.
Next, CCCAGAGCTTCCGATTGGCTCTTCTGTGGTGGCGGG: 1010; TTACCATCGCCCTTCCTGTGGGCTGGGAGGCCAGGT: 754.
The sequence TACCTACATCCTGCCACCACCCGAGGGGACCGCAAG showed an RUNX1 binding intensity of 1050.
In the case of GGCAGCAAGAAAGGAAATAGTGTGGTTGGGTGGAGA, the RUNX1 binding intensity stood at 846.
For TTCAGAAAAAAAGGAAGTGGTAAATTCTTGCTGATT the value was 775.
In turn, GGAGGAAGAGGAGGATGTGGTGAGCCGCTCCCCGCC registered an RUNX1 binding intensity of 782.
In turn, AGGGTTGGGGAGGATGTTGTGGTTATTATTGACATA returned an RUNX1 binding intensity of 1570.
In the case of TTTTCTTTCCTAGGAAGTGGTTGCTGGGTTCTGAGG, the RUNX1 binding intensity stood at 831.
For GTTGTCTTCTTCCTGAGTAAACCGCAGTGCAGAGAA the value was 5250.
The sequence CACTTCCCCCAGCCTCTCTTTTTAATACCACAATAG came in with an RUNX1 binding intensity of 3520.
For AAACCAGAGAGGAAGTGGCACCACATGGCCAGACTG the value was 755; for TGAGAGTAAAAAGGATGTGGTTTCCTTTCATTTTTT, 927; for GCGGGGACCCGGATGTGTGTGGTGGCGGCGGCCGAA, 700.
For CTCCAGGGACAACCCGGAAACCACATTGCCCAGCGT the value was 982; for CAGCTCCGACTTCCGGGTGCGGTACGGCGAAGCAGA, 756.
For the sequence GCTCTTCACTTCCTGTGGCTCCCGCAGCGGCCGCCG, the RUNX1 binding intensity was 1090.
With GCTGCCACTTCCCTTGCTTATTTCATGTGGTTTGGA, the RUNX1 binding intensity was 1230.
As for TCTAAATCACTTCCTGTTACAGAAACCACAGGCCTG, the RUNX1 binding intensity stood at 1220.
For GCCGGGCACTTCCTGTGGAGGCCGCAGCGGGTGCGC the value was 709; for CAGCTGCTGACAGGAAAACCACAGTGGAAGGGGAAG, 898.
For GCCACAGCCGGAAGCAGGCTGACCACAAGTGCTAAG, the RUNX1 binding intensity came to 1310.
With AGGCAAACAGGATGTTCCTCTCCCACATGCAGACTT, the RUNX1 binding intensity was found to be 806.
In the case of GGACTCTGGCAGGAAGCTGTTTGTGGTTGTCACACC, the RUNX1 binding intensity is 796.
TCATATCCGGCAGGAATGGGTTTTGTGGCTTTGTGC: the RUNX1 binding intensity stood at 1670.
CCCTGAGCACTTCCCCGTAAGGCTGCGGTGCACGGG displayed an RUNX1 binding intensity of 871.
Sequence GGAACAGGAAGCGGCAGAAATAGCAGCCACCGCGGC gave an RUNX1 binding intensity of 819.
Consider GCTTGCTCCCACAGGAAACCGCAGGCTTCGGGCACA, for which the RUNX1 binding intensity was 7370.
